# Laboratory results from PubChem BioAssay (NCI).
# Compounds without any hit were thinned out: in the full panel of roughly 79,000, 15% have a hit. A number with no mark means an inactive call. Calls of active or inactive are those of the source. Rule as the data show it: active = growth inhibition above about 70%; inactive = the rest. Where a SMILES comes first, the peptide text is derived from it. The star is where a group is joined. Cbz = O=C(OCc1ccccc1)*
# Assay: NCI Yeast Anticancer Drug Screen. Data for the bub3 strain (AID 167)
# Settings: S. cerevisiae bub3 mutant strain, at 50.0 µM, active compounds read high
# Protocol: Growth inhibition of yeast strains with defined genetic alterations is measured as a screen for potential anti-cancer activity. Selected strains with alterations in DNA damage repair or cell cycle control were exposed to compounds and growth inhibition was measured relative to vehicle treated controls. The strain used in this assay is bub3
row,SMILES,growth inhibition
1,CCOc1c(N=Nc2ccccc2C)c(C)nn1C(N)=S,21.1%
2,Cc1ccc(-n2cc(-c3ccc(Cl)cc3)c3c2N=CN2NC(c4cccs4)=NC32)cc1 (stereo not given),-16.7%
3,CCOC(=O)c1cnc(=S)[nH]c1N,-3.15%
4,O/N=C/c1nc2ccccc2s1,-17.6%
5,Clc1ccc(C2ON=C(c3ccccc3)N2C23CC4CC(CC(C4)C2)C3)cc1 (stereo not given),-11.9%
6,Cc1cccc(NC(=O)O/N=C(\Cl)C(C)C)c1,35.4%
7,Nc1cccc2ncccc12,-1.95%
8,CCOC(=O)c1[nH]c(Cc2[nH]c(C(=O)OCC)c(CC)c2C)c(C)c1CC,-4.7%
9,COc1ccc(C2CC(c3cc(C)ccc3O)=NC(N)=N2)cc1 (stereo not given),13.4%
10,CC(=O)c1cc(C(C)=O)c(CC(=O)C(=O)Nc2cccc(C)c2C)nc1CC(=O)C(=O)Nc1cccc(C)c1C,-9.6%
11,C=Cc1ccc(C)[n+](C[Si](C)(C)O[Si](C)(C)C)c1,-22.9%
12,O=c1cc(NCc2c(Cl)cccc2[N+](=O)[O-])[nH]c(=O)[nH]1,15%
13,CC(=O)OCCOCNC(=S)N/N=C/c1ccc([N+](=O)[O-])s1,2.7%
14,O=C1C(=O)N(c2cc(Cl)ccc2Cl)C(=O)C(=O)C1c1nc2ccccc2s1,9.4%
15,Cc1c([N+](=O)[O-])cc(C(C)(C)C)c(OC(=O)Nc2cccc(Cl)c2)c1[N+](=O)[O-],39.1%
16,COc1ccc(CC(N)C(=O)OCCCl)cc1 (stereo not given),0.3%
17,COC(=O)C(=O)C1CCc2c(ccc3c2CCCC3)C1 (stereo not given),8.2%
18,CC(=O)Nc1cccc(/C=C/c2ccc([N+](=O)[O-])cc2)c1,46.4%
19,Cc1cc2c(cc1C)NC(=O)C(NC(=O)c1ccc(Cl)cc1)C=N2 (stereo not given),5.95%
20,CCC(O)C(=O)O (stereo not given),-9.9%

row,SMILES,growth inhibition
1,CN(C)CCN(C)CC(C)(C)C(=O)/C=C/c1ccccc1,-7.15%
2,COc1ccc(NC(=O)CCC2=CC(=O)CC(c3ccccc3)O2)cc1 (stereo not given),-8.45%
3,Nc1ccc2c(c1)NCC2,-14.9%
4,Nc1nc2c(c(=O)[nH]1)CN(CCCN1CCOCC1)CN2,-30%
5,CCCCC(CC)C1OCCS1 (stereo not given),-17%
6,CN1CCN(c2nc3c(c(=O)n(C)c(=O)n3C)n2C)CC1,-11%
7,COc1cc(/C=N/NC(=O)Cc2cccc3ccccc23)ccc1O,39.4%
8,O=C1NC(c2ccccc2Cl)Nc2ccccc21 (stereo not given),5.45%
9,O=C(CCc1n[nH]c(=S)o1)Nc1ccccc1,14.1%
10,CC(C)(C)C(=O)/C=C/c1ccc(Oc2ccccc2)cc1,-19.8%
11,O=C(NC(=O)c1c(F)cccc1F)Nc1cccc(C(F)(F)F)c1,-3.3%
12,CCc1ccc(NC(=S)NC(=O)C(C)Oc2ccccc2)cc1 (stereo not given),78.8% (active)
13,Cc1ccc(S(=O)(=O)Nc2ccccc2-c2nc3c(Cl)ccc(Cl)c3c(=O)o2)cc1,-5.45%
14,CCCCCCCCCCCCCCCCC(NC(C)=O)(C(=O)OCC)C(=O)OCC,-1.25%
15,O=C(/C=C(\C(=O)c1ccccc1)c1ccccc1)c1ccc(Cl)cc1,-13.1%
16,C=C(C)c1ccccc1S(=O)(=O)c1ccccc1C(C)(C)O,36.5%
17,O=C1OCCC1=P(c1ccccc1)(c1ccccc1)c1ccccc1,-7.4%
18,CCOC(=O)CCC(NC(=O)C(CCC(=O)O)NC(=O)OCc1ccccc1)C(=O)OCC (stereo not drawn) (Cbz-Glu-Glu(OEt)-OEt; configuration not given here),0.05%
19,CC(=O)NNC(=S)/N=C\c1c(O)c2ccccc2oc1=O,-38.5%
20,c1nnc2c3c4c(sc3ncn12)CCCC4,-0.1%
